Measured values reported in PubChem BioAssay AID504832 (National Center for Advancing Translational Sciences (NCATS), 2011).
Out of some 310,000 compounds screened, about 18,000 (5.8%) were called active. Where a call stands in place of a potency, no number is given. Not shown: some 22% with an inconclusive outcome. Calls come from the whole dose curve; as a rule, active = well fitted inhibition curve with a large enough effect; inconclusive = small, poorly fitted or top-dose-only effect, or another doubt; inactive = no such curve, though single readings can be large or run the other way. Many of the other results were omitted from the sample, so actives are more common in it than they were.
Potency is the fitted concentration of half-maximal effect.

Test: Primary qHTS for delayed death inhibitors of the malarial parasite plastid, 48 hour incubation
Details: P. falciparum luciferase growth in erythrocytes; series mostly up to 28.7 µM
Summary of the method: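 Cell-based growth assay: transgenic P. falciparum expressing firefly luciferase, cultured in red cells within RPMI 1640 containing 0.5% w/v Albumax, 24 mM bicarbonate and gentamycin. A drop in luciferase activity indicates inhibition.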
For `COCC(=O)Nc1c(C(=O)N2CCCC2)oc2ccccc12`, the Potency was “inactive”.
With `O=C(c1c(F)cccc1Cl)N1CCN(c2ccccn2)CC1` the Potency was “inactive”.
With `CC(C)N(Cc1ccccc1)C(=O)COC(=O)c1ccccc1SCC(=O)N1CCCC1` the Potency was “inactive”.
In the case of `O=C(NCc1ccco1)/C(=C/c1cccc([N+](=O)[O-])c1)NC(=O)c1ccco1`, the Potency was “inactive”.
For `COc1ccc(/C=C/C(=O)c2ccc(NS(=O)(=O)c3ccc(C)cc3)cc2)cc1O`, the Potency was 14.7 µM (active).
With `CC(=O)Nc1ccc(SC[C@H](Cc2ccccc2)N2CC[C@@H](C)CCC2=O)cc1` the Potency was 6.57 µM (active).
With `COc1ccc(-c2c3c(=O)n(C)c(=O)n(C)c3cn2-c2cccc(OC)c2)cc1` the Potency was 11.7 µM (active).
For `O=C(NCCC1=CCCCC1)c1ccc(-n2cncn2)cc1`, the Potency was “inactive”.
With `CN(C)CCCN(C(=O)c1ccc(S(=O)(=O)N2CCCc3ccccc32)cc1)c1nc2ccc(F)cc2s1` the Potency was 13.1 µM (active).
For `Cc1occc1C(=O)NC1CCCN(Cc2ccc(CC(C)C)cc2)C1` (stereo not given), the Potency was “inactive”.
With `COc1ccccc1CSc1nc2ccccc2[nH]1` the Potency was “inactive”.
With `COc1ccc(O)c(/C=N/N=C/c2cccc([N+](=O)[O-])c2)c1` the Potency was “inactive”.
With `Cc1nc(-c2ccc(F)cc2)c(CC(=O)N2CCN(S(=O)(=O)c3ccc(F)cc3)CC2)s1` the Potency was “inactive”.
For `Cc1ccccc1Nc1nc(-c2cccnc2)cs1`, the Potency was “inactive”.
With `O=C(NCc1ccccc1)C1CCCN(S(=O)(=O)c2cccs2)C1` (stereo not given) the Potency was “inactive”.
In the case of `O=C(NC1CCCC1)C(c1ccc(N2CCOCC2)cc1)N(C(=O)c1ccco1)c1ccccc1F` (stereo not given), the Potency was 10.4 µM (active).
In the case of `CC(=O)N1CCC(C(=O)OCc2ccc(Cl)cc2)(c2ccccc2)CC1`, the Potency was “inactive”.
In the case of `Cc1cc(C)cc(OCC(=O)Nc2ccc(N3CCOCC3)cc2N2CCOCC2)c1`, the Potency was 11.7 µM (active).
For `Cc1ccc(-c2nnc(SCC(=O)N/N=C/c3cccs3)n2-c2ccc(C)cc2)cc1`, the Potency was “inactive”.
With `O=C(CCSc1ccccc1)N1CCN(c2ccccc2F)CC1` the Potency was “inactive”.
In the case of `Cc1cc(C(=O)NC2CC(C)(C)Cc3c2cnn3-c2ccccc2)n[nH]1` (stereo not given), the Potency was “inactive”.
In the case of `CCC(C)(C)n1nnnc1CN1CCN(c2nc3ccc(C)cc3cc2C#N)CC1`, the Potency was “inactive”.
In the case of `CCN1C(=O)[C@@H]2[C@@H](c3ccc(-c4ccccc4)cc3)N3CCCC[C@@]3(C(=O)OC)[C@@H]2C1=O`, the Potency was 9.28 µM (active).
With `COc1ccc(C(=O)Nc2ccc(S(=O)(=O)NC(C)C)cc2)cc1` the Potency was “inactive”.
With `COc1ccc(/C=C(\NC(=O)c2ccccc2)C(=O)NCCN2CCOCC2)cc1OC` the Potency was “inactive”.
In the case of `CCCOC(=O)c1cc2ccccc2oc1=O`, the Potency was “inactive”.
In the case of `CN(c1ccccc1)S(=O)(=O)c1ccc(NC(=O)COc2ccccc2)cc1`, the Potency was “inactive”.
In the case of `CC1CC(C)CN(C(=O)COC(=O)c2ccc3ncsc3c2)C1` (stereo not given), the Potency was “inactive”.
For `c1ccc(-c2noc(-c3cccs3)n2)nc1`, the Potency was “inactive”.
With `CCc1ccc(S(=O)(=O)N/N=C\c2ccc([N+](=O)[O-])o2)cc1` the Potency was “inactive”.
